The results in this text go back to PubChem BioAssay (NCI).

Assay [1] can be described thus: NCI Yeast Anticancer Drug Screen. Data for the rad50 strain (AID 155).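 Note: 0% = growth of vehicle-only cultures of the same strain.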 To be noted: S. cerevisiae rad50 strain growth inhibition; at 50.0 µM; active compounds read high. The method, boiled down: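 Vehicle-treated cultures provide the reference for the growth inhibition reported for compound-exposed, repair-deficient yeast.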
A short description of assay [2]: NCI Yeast Anticancer Drug Screen. Data for the mec2-1 strain (AID 157). To be noted: S. cerevisiae mec2-1 strain, at 50.0 µM, active compounds read high. The method, boiled down:
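Cells of the genetically defined mec2-1 yeast strain are incubated with test compound. Inhibition of growth is calculated against vehicle-treated controls.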

The nature of assay [3]: NCI Yeast Anticancer Drug Screen. Data for the sgs1 mgt1 strain (AID 161).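 Note: 0% = growth of cultures given vehicle only.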 The following applies: S. cerevisiae sgs1 mgt1 strain, at 50.0 µM, active compounds read high. A digest of the protocol: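 Test agents were incubated with a DNA-repair-mutant yeast strain. Growth was then read and compared against vehicle-treated controls.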
Assay [4] can be described thus: NCI Yeast Anticancer Drug Screen. Data for the cln2 rad14 strain (AID 165).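 Note: 0% = growth equal to vehicle treated cultures.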 The following applies: S. cerevisiae cln2 rad14 strain, at 50.0 µM, active compounds read high. A digest of the protocol:
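The screen exposed genetically defined yeast (cln2 rad14) to test compounds and scored growth inhibition relative to vehicle-treated controls.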

The nature of assay [5]: NCI Yeast Anticancer Drug Screen. Data for the bub3 strain (AID 167). The following applies: S. cerevisiae bub3 mutant strain, at 50.0 µM, active compounds read high. The method, boiled down:
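Mutant yeast screening strain plus compound; vehicle-treated cultures serve as the 0% inhibition reference.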

Assay [6] is described as follows: NCI Yeast Anticancer Drug Screen. Data for the mlh1 rad18 strain (AID 175). The following applies: S. cerevisiae mlh1 rad18 strain growth inhibition; at 50.0 µM; active compounds read high. A digest of the protocol: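 Compound-treated yeast growth, normalised to vehicle controls. Strain bears defined DNA repair mutations.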

SMILES strings stand for the structures. The panel holds about 79,000 compounds, 15% with a hit somewhere; the sample as a whole holds those more often. Values without a mark were called inactive. Activity calls are given as the source filed them. Cut-off read from the data, not from the text of the source: active = growth inhibition above about 70%; inactive = the rest.

Turning to `c1ccc2c(c1)ccc1c3ccccc3ccc21`, the growth inhibition in assay [1] was 14.5%; in assay [2], 10.9%; in assay [3], 13.6%; in assay [4], 25.6%; in assay [5], 24.4%; in assay [6], 17.6%.
Regarding `COc1ccc(Br)cc1/C=N\NC(=O)c1ccccc1N(C)C`, the growth inhibition in assay [1] was -24.2%; in assay [2] it was -11.6%; in assay [3] it was -10.8%; in assay [4] it was 6.6%; in assay [5] it was -3.05%; in assay [6], -4.25%.
As to `CCOc1ccc(C(CC)c2cc3c(cc2OC)OCO3)cc1` (stereo unspecified), the growth inhibition in assay [1] is -1.95%; in assay [2], -0.1%; in assay [3] it was -9.35%; in assay [4], -42.8%; in assay [5] it was 6%; in assay [6] it was -1.7%.
For `N#Cc1ccc(S(=O)(=O)c2ccc(C#N)cc2)cc1`, the growth inhibition was 1% in assay [1]; -17.6% in assay [2]; 11.3% in assay [3]; 24.4% in assay [4]; 12% in assay [5]; -19.4% in assay [6].
Take `COc1ccc(NC(=O)CC(=O)n2nc(-c3ccccc3)c(N=Nc3ccccc3C)c2-c2ccccc2)cc1`: the growth inhibition in assay [1] is -1.5%; in assay [2], -2.1%; in assay [3], -0.8%; in assay [4], 7.8%; in assay [5], 21.1%; in assay [6], 6.65%.
With `O=C1C=C(c2ccccc2)CSC1`, the growth inhibition in assay [1] is 3.7%; in assay [2], -10.1%; in assay [3] it was -9.45%; in assay [4] it was -79.3%; in assay [5], -8.75%; in assay [6] it was -4.85%.
Take `CCCCC1CCC(=O)NC1=O` (stereo unspecified): the growth inhibition was 4.25% in assay [1]; 29.6% in assay [2]; 5.8% in assay [3]; 5.2% in assay [4]; 14.7% in assay [5]; 1.9% in assay [6].
`O=C(O)c1c[nH]c2c(Cl)cccc2c1=O`: the growth inhibition in assay [1] was 18.9%; in assay [2], -16.4%; in assay [3], 4.3%; in assay [4] it was 10.8%; in assay [5], 18.4%; in assay [6] it was 14.4%.
As for `OCC1C2C=CC(C3C=CC32)C1CO` (stereo unspecified), the growth inhibition in assay [1] is 8.4%; in assay [2], -9.8%; in assay [3], -5.7%; in assay [4], -89.7%; in assay [5] it was -1.6%; in assay [6], 4.25%.
Consider `C[C@@H]1CN[C@@H](C)CN1`, for which the growth inhibition in assay [1] was -35.2%; in assay [2] it was -30.3%; in assay [3], -17.4%; in assay [4], -8.25%; in assay [5], -0.6%; in assay [6], 3.8%.
As for `CN(C)Cc1c(CC(O)(c2ccccc2)c2ccccc2)ccc2ccccc12`, the growth inhibition in assay [1] was 10.8%; in assay [2], -4.75%; in assay [3], -12.2%; in assay [4], -0.55%; in assay [5], -1.2%; in assay [6] it was 5.6%.
In the case of `CC(=O)Nc1ccc(C=O)cc1[N+](=O)[O-]`, the growth inhibition was 14.2% in assay [1]; 33.3% in assay [2]; 4.05% in assay [3]; -12.8% in assay [4]; -0.6% in assay [5]; 13.4% in assay [6].
As to `COc1ccc(Cl)c(C(=O)O)c1`, the growth inhibition in assay [1] was 19.1%; in assay [2], 6.9%; in assay [3], 4.1%; in assay [4], 21.4%; in assay [5], 6.85%; in assay [6], 28.4%.
`CN1N(c2ccccc2)C(=O)C2=NC=C(C#N)C(=N)C21C` (stereo unspecified): the growth inhibition in assay [1] was 14.9%; in assay [2], 41%; in assay [3], 24.6%; in assay [4], 15.9%; in assay [5], 19.5%; in assay [6] it was 42.4%.
In the case of `COc1coc(/C=C/C(=O)c2ccc(O)c(O)c2)cc1=O`, the growth inhibition is -11.9% in assay [1]; 12.7% in assay [2]; 10.3% in assay [3]; -11.8% in assay [4]; -6.25% in assay [5]; -32.5% in assay [6].
Turning to `Cc1nc2cncnc2n(CCN2CCOCC2)c1=O`, the growth inhibition was 15.1% in assay [1]; 16.2% in assay [2]; 23.2% in assay [3]; -2.35% in assay [4]; -2.45% in assay [5]; 20.4% in assay [6].
As for `C=C(Cl)C(Cl)(CBr)CCC(Cl)C(C)C` (stereo unspecified), the growth inhibition in assay [1] was 65%; in assay [2] it was 15.5%; in assay [3], 85.2% (active); in assay [4], 73.7% (active); in assay [5], 75.6% (active); in assay [6], 72% (active).
Take `O=C1CC2(C(=O)N1CN(Cc1ccccc1)Cc1ccccc1)c1ccccc1-c1ccccc12`: the growth inhibition is 34.5% in assay [1]; 2.1% in assay [2]; -5.55% in assay [3]; 14.1% in assay [4]; -1.1% in assay [5]; 22.4% in assay [6].
As to `O=C(Nc1ccccc1)NC1CCCC1`, the growth inhibition in assay [1] was 4.65%; in assay [2] it was 7.85%; in assay [3] it was -1.8%; in assay [4] it was -5.5%; in assay [5] it was -12.2%; in assay [6], -1.2%.
For the compound `C/C(=N\NS(=O)(=O)c1ccc(C)cc1)c1ccc[n+]([O-])n1`, the growth inhibition in assay [1] was 4.9%; in assay [2], -2.4%; in assay [3] it was 5.8%; in assay [4], 7.4%; in assay [5] it was 6.2%; in assay [6] it was -0.55%.
`O=C1c2ccccc2-c2nc(/C=C/c3ccccc3)cc3c2c1nc1ccccc13`: the growth inhibition in assay [1] was 10.2%; in assay [2], 6.2%; in assay [3], 8.6%; in assay [4] it was 7%; in assay [5] it was -9.5%; in assay [6], -0.25%.
